Laboratory results as given in paper PMC7862700, “An all-to-all approach to the identification of sequence-specific readers for epigenetic DNA modifications on cytosine”.

Key:
Assay in all cases: DAPPL (digital affinity profiling via proximity ligation, sequencing); 10 mM Tris-HCl pH 7.5, 50 mM NaCl, 1 mM DTT, 4% glycerol, room temperature, 30 min; GST-TFs on glutathione beads, 16-mer random dsDNA library, 0.1% formaldehyde crosslink after washing; high values mean tight binding
FLI1 = target: T1, FLI1 (Homo sapiens, UniProt Q01543 1-452); details: protein: recombinant; tags: N-terminal GST; dsDNA, one strand shown
T1 sequence: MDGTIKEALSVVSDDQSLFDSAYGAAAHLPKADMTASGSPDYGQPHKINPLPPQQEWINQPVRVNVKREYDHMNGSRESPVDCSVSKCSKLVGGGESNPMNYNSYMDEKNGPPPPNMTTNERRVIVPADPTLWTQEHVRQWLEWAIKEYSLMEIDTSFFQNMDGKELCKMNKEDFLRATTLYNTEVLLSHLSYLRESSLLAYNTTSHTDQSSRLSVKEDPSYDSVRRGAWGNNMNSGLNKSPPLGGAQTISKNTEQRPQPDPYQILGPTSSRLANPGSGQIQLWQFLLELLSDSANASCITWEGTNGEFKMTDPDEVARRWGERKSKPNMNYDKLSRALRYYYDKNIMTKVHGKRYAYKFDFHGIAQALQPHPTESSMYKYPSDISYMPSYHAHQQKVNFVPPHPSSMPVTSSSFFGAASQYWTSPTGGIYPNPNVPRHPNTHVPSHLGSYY
How it was run: (§1)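 Pools were built from human transcription factors expressed in yeast as GST fusions, captured on glutathione beads and DNA-barcoded, along with a tag-only sample. Incubation with 200 nmole of a 16-mer random double-stranded DNA library lasted 30 min at room temperature in Tris/NaCl/DTT/glycerol buffer, and was followed by washing, 0.1% formaldehyde crosslinking, proximity ligation, PCR amplification and Illumina NextSeq500 sequencing. Binding signal is the quotient of each hexamer's read frequency for a factor and its frequency for the tag-only sample.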

ELK1 = target: T2, ELK1 (Homo sapiens, UniProt P19419 1-428); details: protein: recombinant; tags: N-terminal GST; dsDNA, one strand shown
T2 sequence: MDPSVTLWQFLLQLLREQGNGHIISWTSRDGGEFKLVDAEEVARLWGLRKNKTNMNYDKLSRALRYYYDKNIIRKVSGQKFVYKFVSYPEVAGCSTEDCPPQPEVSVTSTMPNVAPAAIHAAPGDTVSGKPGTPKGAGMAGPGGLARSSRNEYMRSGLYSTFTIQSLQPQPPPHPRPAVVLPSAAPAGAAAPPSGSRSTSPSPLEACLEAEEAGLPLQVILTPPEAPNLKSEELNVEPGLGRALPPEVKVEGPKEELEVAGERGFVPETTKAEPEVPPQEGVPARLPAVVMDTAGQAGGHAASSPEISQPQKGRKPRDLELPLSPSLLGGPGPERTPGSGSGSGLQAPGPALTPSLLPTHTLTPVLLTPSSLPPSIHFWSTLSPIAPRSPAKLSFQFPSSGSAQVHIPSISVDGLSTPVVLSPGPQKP
How it was run: as §1

GABPA = target: T3, GABPA (Homo sapiens, UniProt Q06546 1-454); details: protein: recombinant; tags: N-terminal GST; dsDNA, one strand shown
T3 sequence: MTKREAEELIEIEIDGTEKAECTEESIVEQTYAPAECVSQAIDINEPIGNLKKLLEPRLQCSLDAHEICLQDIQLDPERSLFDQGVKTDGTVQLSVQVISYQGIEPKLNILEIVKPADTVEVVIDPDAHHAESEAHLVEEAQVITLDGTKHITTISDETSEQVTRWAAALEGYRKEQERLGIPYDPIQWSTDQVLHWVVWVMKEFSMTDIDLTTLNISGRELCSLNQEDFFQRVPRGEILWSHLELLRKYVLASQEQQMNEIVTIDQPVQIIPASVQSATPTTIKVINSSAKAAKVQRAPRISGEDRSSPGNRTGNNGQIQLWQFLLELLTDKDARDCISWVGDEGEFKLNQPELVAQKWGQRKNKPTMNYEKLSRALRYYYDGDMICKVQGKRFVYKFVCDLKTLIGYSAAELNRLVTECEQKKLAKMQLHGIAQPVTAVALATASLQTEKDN
How it was run: as §1

ERG = target: T4, ERG (Homo sapiens, UniProt P11308 1-479); details: protein: recombinant; tags: N-terminal GST; dsDNA, one strand shown
T4 sequence: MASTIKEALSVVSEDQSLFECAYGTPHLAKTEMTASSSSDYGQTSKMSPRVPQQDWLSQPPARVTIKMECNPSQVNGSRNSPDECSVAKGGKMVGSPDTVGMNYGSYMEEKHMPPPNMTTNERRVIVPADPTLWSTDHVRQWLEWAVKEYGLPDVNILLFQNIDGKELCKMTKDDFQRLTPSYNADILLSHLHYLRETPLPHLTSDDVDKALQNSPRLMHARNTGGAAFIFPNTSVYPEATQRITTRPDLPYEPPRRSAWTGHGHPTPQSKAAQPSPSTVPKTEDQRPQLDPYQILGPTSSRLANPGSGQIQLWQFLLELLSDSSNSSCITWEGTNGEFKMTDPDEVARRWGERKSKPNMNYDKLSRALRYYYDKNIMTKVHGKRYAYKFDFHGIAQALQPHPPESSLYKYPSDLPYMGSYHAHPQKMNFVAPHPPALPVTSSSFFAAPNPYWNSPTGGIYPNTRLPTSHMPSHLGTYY
How it was run: as §1

ELF1 = ELF1 (Homo sapiens, UniProt P32519 1-619); details: protein: recombinant; tags: N-terminal GST; dsDNA, one strand shown
Chain of ELF1 (P32519 whole entry): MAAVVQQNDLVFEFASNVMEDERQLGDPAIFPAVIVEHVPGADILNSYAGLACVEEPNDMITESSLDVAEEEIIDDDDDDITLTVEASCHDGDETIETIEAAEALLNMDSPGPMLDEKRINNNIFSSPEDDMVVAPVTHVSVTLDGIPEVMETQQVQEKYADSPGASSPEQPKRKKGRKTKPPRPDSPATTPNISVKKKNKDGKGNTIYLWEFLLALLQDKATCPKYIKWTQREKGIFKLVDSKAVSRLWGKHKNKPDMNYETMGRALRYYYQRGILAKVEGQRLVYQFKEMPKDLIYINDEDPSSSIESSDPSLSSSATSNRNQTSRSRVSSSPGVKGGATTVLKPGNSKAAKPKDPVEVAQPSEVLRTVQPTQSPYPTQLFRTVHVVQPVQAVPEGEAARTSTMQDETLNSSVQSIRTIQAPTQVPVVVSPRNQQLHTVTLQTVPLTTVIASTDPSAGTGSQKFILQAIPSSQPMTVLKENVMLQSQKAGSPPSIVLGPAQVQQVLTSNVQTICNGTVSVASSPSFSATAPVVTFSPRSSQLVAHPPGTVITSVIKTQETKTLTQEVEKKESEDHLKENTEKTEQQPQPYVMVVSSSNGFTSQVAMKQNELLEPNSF
How it was run: as §1

EHF = target: T5, EHF (Homo sapiens, UniProt Q9NZC4 1-300); details: protein: recombinant; tags: N-terminal GST; dsDNA, one strand shown
T5 sequence: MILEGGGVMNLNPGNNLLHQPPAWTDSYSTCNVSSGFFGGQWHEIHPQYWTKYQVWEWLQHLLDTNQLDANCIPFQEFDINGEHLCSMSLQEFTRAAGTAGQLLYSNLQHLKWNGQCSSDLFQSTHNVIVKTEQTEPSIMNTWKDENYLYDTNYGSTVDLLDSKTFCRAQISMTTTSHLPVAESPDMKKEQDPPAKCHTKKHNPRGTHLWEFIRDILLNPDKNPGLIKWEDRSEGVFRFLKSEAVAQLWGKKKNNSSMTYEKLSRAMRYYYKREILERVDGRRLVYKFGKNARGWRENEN
How it was run: as §1

SPI1 = SPI1 (Homo sapiens, UniProt P17947 1-270); details: protein: recombinant; tags: N-terminal GST; dsDNA, one strand shown
How it was run: as §1

SPIB = SPIB (Homo sapiens, UniProt Q01892 1-262); details: protein: recombinant; tags: N-terminal GST; dsDNA, one strand shown
Chain of SPIB (Q01892 whole entry): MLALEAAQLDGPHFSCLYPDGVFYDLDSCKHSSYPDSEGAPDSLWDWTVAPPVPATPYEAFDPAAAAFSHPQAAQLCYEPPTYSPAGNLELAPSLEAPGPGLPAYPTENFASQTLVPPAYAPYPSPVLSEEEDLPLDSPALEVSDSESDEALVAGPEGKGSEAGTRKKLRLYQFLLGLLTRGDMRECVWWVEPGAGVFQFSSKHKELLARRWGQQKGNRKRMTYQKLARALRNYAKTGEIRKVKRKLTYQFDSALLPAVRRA
How it was run: as §1

ELK3 = target: T6, ELK3 (Homo sapiens, UniProt P41970 1-407); details: protein: recombinant; tags: N-terminal GST; dsDNA, one strand shown
T6 sequence: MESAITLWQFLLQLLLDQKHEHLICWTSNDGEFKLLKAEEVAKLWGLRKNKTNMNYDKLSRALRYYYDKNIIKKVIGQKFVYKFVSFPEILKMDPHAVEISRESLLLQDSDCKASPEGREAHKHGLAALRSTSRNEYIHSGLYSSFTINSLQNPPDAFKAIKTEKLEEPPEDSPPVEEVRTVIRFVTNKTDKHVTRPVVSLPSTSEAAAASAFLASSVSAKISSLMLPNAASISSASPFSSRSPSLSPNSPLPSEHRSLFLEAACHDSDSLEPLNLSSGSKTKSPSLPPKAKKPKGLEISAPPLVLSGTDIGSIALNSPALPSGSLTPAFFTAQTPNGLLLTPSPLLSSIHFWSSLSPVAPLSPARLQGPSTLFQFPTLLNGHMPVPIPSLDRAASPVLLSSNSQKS
How it was run: as §1

FEV = target: T7, FEV (Homo sapiens, UniProt Q99581 1-238); details: protein: recombinant; tags: N-terminal GST; dsDNA, one strand shown
T7 sequence: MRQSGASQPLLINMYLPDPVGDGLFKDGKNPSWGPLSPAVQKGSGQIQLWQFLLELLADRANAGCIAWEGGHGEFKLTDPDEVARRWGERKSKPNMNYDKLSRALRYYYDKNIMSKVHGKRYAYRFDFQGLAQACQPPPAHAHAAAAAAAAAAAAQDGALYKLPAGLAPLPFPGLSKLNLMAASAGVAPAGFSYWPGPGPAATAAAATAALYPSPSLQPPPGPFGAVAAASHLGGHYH
How it was run: as §1

ETV5 = ETV5 (Homo sapiens, UniProt P41161 1-510); details: protein: recombinant; tags: N-terminal GST; dsDNA, one strand shown
Chain of ETV5 (P41161 whole entry): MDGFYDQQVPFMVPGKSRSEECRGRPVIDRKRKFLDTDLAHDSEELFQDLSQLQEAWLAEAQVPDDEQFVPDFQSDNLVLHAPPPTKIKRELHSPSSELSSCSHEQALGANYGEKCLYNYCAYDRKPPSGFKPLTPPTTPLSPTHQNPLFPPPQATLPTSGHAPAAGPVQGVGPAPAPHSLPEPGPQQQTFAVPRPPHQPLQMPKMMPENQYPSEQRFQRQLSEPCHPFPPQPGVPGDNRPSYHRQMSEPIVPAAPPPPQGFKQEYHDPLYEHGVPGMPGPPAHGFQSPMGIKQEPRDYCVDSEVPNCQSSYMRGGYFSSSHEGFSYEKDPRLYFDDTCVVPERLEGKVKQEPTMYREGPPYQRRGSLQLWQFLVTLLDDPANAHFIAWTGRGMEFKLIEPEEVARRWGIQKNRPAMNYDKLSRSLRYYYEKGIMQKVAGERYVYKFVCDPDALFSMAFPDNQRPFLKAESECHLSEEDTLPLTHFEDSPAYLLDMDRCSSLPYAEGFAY
How it was run: as §1

HSF1 = HSF1 (Homo sapiens, UniProt Q00613 1-529); details: protein: recombinant; tags: N-terminal GST; chain copies: 3; dsDNA, one strand shown
Chain of HSF1 (Q00613 whole entry): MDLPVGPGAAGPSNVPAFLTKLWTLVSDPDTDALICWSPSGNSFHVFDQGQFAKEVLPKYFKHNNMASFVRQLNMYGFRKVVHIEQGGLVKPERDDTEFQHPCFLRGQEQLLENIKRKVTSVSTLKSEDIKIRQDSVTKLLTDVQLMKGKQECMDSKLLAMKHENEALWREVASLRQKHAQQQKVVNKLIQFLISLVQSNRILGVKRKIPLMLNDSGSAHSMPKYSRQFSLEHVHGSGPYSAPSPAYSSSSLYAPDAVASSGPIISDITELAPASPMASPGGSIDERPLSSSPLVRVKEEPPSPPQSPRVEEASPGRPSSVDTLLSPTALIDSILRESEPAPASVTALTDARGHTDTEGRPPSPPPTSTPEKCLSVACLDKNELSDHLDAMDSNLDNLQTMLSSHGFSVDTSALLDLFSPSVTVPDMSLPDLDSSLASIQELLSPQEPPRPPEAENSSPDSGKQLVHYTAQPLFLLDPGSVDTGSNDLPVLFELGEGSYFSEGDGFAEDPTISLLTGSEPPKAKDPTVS
How it was run: as §1

SPIC = target: T8, SPIC (Homo sapiens, UniProt Q8N5J4 1-248); details: protein: recombinant; tags: N-terminal GST; dsDNA, one strand shown
T8 sequence: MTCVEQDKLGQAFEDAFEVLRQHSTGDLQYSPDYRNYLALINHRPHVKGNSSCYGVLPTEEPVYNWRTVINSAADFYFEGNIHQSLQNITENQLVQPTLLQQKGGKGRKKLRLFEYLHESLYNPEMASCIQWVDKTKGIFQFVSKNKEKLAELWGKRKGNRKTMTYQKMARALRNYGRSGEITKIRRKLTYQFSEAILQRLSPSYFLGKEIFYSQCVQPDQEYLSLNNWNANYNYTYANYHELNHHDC
How it was run: as §1

ELF4 = ELF4 (Homo sapiens, UniProt Q99607 1-663); details: protein: recombinant; tags: N-terminal GST; dsDNA, one strand shown
Chain of ELF4 (Q99607 whole entry): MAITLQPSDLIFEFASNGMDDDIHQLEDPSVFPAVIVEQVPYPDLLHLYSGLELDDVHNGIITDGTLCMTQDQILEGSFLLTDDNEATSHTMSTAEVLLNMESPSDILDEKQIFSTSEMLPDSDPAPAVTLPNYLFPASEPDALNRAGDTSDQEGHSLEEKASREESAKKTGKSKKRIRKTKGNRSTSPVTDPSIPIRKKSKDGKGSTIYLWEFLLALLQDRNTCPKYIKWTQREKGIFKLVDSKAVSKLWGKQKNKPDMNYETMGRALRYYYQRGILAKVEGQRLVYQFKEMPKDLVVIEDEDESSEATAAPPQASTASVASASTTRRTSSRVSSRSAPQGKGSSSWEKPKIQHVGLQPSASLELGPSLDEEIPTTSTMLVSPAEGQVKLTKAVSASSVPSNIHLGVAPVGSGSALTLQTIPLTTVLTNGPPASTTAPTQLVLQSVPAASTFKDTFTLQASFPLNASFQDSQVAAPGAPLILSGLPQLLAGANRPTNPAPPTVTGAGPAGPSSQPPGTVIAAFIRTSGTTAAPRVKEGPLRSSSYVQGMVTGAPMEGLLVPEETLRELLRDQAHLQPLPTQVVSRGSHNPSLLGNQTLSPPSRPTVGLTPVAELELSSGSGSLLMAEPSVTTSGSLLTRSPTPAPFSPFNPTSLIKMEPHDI
How it was run: as §1

ELK4 = target: T9, ELK4 (Homo sapiens, UniProt P28324-2 1-405); details: protein: recombinant; tags: N-terminal GST; dsDNA, one strand shown
T9 sequence: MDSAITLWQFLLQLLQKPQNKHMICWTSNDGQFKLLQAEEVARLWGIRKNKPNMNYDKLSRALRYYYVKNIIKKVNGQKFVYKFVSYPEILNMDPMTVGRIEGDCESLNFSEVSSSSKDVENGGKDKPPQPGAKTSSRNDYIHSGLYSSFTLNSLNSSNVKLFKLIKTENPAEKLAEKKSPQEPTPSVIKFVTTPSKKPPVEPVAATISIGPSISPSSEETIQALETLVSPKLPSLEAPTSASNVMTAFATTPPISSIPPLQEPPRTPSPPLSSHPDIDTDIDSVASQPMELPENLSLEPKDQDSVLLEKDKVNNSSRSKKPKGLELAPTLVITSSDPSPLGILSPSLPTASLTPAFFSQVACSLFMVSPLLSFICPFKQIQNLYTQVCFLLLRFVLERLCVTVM
How it was run: as §1

ETV2 = target: T10, ETV2 (Homo sapiens, UniProt O00321 1-342); details: protein: recombinant; tags: N-terminal GST; dsDNA, one strand shown
T10 sequence: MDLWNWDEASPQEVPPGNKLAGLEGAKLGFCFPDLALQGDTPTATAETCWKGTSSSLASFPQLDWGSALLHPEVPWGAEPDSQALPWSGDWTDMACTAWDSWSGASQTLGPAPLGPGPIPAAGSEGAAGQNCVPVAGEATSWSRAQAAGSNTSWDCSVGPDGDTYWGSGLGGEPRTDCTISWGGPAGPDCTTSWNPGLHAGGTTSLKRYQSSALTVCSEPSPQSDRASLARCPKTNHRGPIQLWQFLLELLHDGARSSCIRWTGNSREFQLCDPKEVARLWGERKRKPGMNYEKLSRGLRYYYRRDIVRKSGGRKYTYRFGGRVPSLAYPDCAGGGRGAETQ
How it was run: as §1

ELF3 = target: T11, ELF3 (Homo sapiens, UniProt P78545 1-371); details: protein: recombinant; tags: N-terminal GST; dsDNA, one strand shown
T11 sequence: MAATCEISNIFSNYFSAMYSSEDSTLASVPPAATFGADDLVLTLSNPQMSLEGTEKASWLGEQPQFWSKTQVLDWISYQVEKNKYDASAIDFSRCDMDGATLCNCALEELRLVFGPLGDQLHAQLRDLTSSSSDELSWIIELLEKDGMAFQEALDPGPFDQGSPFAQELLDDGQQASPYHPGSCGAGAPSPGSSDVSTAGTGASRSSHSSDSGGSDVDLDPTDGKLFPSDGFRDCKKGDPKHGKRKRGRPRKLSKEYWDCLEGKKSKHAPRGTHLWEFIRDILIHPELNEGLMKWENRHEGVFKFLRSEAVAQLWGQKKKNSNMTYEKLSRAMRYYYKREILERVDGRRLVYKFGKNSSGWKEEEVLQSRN
How it was run: as §1

CRX = CRX (Homo sapiens, UniProt O43186 1-299); details: protein: recombinant; tags: N-terminal GST; dsDNA, one strand shown
Chain of CRX (O43186 whole entry): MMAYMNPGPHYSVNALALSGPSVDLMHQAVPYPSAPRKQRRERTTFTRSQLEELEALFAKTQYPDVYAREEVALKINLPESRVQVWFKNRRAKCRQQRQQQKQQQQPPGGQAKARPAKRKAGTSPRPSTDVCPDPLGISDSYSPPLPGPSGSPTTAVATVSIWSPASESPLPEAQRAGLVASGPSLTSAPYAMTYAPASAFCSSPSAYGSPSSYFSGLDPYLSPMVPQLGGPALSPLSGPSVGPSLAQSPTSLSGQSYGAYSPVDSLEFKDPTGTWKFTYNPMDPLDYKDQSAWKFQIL
How it was run: as §1

ETV1 = ETV1 (Homo sapiens, UniProt P50549 1-477); details: protein: recombinant; tags: N-terminal GST; dsDNA, one strand shown
Chain of ETV1 (P50549 whole entry): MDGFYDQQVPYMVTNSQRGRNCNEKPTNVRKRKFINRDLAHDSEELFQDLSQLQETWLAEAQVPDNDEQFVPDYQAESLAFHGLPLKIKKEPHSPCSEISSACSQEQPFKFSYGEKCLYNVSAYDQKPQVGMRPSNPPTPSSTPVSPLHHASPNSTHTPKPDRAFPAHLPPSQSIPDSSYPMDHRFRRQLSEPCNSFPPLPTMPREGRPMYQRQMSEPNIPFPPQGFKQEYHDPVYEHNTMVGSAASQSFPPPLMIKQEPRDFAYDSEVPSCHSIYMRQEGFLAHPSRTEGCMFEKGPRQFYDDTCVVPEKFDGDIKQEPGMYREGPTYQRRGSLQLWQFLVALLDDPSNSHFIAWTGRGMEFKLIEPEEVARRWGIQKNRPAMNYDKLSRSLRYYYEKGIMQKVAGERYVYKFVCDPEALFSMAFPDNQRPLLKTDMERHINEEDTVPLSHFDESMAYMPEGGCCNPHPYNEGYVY
How it was run: as §1

Sequence: CCGCAA
- binding signal (FLI1): 1.27 fold enrichment (6-mer frequency, TF over GST control)
- binding signal (ELK1): 1.3 fold enrichment (6-mer frequency, TF over GST control)
- binding signal (GABPA): 1.36 fold enrichment (6-mer frequency, TF over GST control)
- binding signal (ERG): 1.28 fold enrichment (6-mer frequency, TF over GST control)
- binding signal (ELF1): 1.31 fold enrichment (6-mer frequency, TF over GST control)
- binding signal (EHF): 1.34 fold enrichment (6-mer frequency, TF over GST control)
- binding signal (SPI1): 1.45 fold enrichment (6-mer frequency, TF over GST control)
- binding signal (SPIB): 1.28 fold enrichment (6-mer frequency, TF over GST control)
- binding signal (ELK3): 1.34 fold enrichment (6-mer frequency, TF over GST control)
- binding signal (FEV): 1.29 fold enrichment (6-mer frequency, TF over GST control)
- binding signal (ETV5): 1.3 fold enrichment (6-mer frequency, TF over GST control)
- binding signal (HSF1): 1.07 fold enrichment (6-mer frequency, TF over GST control)
- binding signal (SPIC): 1.42 fold enrichment (6-mer frequency, TF over GST control)
- binding signal (ELF4): 1.31 fold enrichment (6-mer frequency, TF over GST control)
- binding signal (ELK4): 1.36 fold enrichment (6-mer frequency, TF over GST control)
- binding signal (ETV2): 1.35 fold enrichment (6-mer frequency, TF over GST control)
- binding signal (ELF3): 1.39 fold enrichment (6-mer frequency, TF over GST control)
- binding signal (CRX): 1.01 fold enrichment (6-mer frequency, TF over GST control)
- binding signal (ETV1): 1.38 fold enrichment (6-mer frequency, TF over GST control)
